# Test results from the supplement of paper PMC10849652.
# Targets with a hit are over-represented here; the source holds about 7,900 in all. About 0.6% of all pairs of compound and target were hits. Unmarked numbers belong to inactive results.
# Compound: Cc1ccc(-n2nc(C(C)(C)C)cc2NC(=O)Nc2ccc(OCCN3CCOCC3)c3ccccc23)cc1 [doramapimod]
# Experiment: log2 fold change, soluble protein after heating vs DMSO (PISA); higher = thermal stabilisation; K562 cells, 10 uM, 30 min; active = over 0.2 and 3.5 SD of the protein, either way, in both replicates (recomputed)
# How it was run: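 Aliquots of K562 cells (2×10^6 cells/mL) treated with 10 μM compound for 30 min were heated for 3 min over 48°C-58°C. After pooling and extraction in PBS with 0.5% NP-40 at 4°C, soluble protein from a 21,000xg, 90 min spin was quantified by TMTpro 16plex LC-MS/MS with channel sums equalised. Thermal stability is expressed against control samples, from duplicates, as a log2 fold change.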
# Sequence of UniProt Q8IWX8 (Q8IWX8 whole entry, looked up): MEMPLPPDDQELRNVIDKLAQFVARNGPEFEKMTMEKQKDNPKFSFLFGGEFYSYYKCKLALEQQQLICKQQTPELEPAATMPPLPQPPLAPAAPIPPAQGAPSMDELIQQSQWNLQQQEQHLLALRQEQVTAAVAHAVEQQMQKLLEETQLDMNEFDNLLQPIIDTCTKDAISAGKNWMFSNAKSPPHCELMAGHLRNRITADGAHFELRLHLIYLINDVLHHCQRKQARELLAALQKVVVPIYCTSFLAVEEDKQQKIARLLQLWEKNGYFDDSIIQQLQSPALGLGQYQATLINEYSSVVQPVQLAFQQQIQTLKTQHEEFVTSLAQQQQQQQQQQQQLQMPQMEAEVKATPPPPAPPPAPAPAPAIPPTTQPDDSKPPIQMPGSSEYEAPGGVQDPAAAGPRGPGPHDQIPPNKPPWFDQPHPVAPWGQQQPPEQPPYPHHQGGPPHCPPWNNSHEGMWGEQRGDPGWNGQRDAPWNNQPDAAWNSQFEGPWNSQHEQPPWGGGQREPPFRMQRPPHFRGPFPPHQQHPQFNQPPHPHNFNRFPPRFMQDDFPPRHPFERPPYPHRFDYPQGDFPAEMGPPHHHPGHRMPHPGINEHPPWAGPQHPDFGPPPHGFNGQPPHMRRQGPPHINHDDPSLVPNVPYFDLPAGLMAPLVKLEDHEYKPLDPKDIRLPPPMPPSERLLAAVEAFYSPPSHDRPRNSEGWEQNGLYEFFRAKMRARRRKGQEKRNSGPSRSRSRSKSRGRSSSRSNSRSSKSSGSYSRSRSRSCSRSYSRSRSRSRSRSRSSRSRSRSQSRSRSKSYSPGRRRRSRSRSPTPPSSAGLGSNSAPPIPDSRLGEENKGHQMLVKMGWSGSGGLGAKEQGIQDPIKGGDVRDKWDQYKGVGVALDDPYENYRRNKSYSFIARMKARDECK
# Sequence of UniProt Q5T5Y3 (Q5T5Y3 whole entry, looked up): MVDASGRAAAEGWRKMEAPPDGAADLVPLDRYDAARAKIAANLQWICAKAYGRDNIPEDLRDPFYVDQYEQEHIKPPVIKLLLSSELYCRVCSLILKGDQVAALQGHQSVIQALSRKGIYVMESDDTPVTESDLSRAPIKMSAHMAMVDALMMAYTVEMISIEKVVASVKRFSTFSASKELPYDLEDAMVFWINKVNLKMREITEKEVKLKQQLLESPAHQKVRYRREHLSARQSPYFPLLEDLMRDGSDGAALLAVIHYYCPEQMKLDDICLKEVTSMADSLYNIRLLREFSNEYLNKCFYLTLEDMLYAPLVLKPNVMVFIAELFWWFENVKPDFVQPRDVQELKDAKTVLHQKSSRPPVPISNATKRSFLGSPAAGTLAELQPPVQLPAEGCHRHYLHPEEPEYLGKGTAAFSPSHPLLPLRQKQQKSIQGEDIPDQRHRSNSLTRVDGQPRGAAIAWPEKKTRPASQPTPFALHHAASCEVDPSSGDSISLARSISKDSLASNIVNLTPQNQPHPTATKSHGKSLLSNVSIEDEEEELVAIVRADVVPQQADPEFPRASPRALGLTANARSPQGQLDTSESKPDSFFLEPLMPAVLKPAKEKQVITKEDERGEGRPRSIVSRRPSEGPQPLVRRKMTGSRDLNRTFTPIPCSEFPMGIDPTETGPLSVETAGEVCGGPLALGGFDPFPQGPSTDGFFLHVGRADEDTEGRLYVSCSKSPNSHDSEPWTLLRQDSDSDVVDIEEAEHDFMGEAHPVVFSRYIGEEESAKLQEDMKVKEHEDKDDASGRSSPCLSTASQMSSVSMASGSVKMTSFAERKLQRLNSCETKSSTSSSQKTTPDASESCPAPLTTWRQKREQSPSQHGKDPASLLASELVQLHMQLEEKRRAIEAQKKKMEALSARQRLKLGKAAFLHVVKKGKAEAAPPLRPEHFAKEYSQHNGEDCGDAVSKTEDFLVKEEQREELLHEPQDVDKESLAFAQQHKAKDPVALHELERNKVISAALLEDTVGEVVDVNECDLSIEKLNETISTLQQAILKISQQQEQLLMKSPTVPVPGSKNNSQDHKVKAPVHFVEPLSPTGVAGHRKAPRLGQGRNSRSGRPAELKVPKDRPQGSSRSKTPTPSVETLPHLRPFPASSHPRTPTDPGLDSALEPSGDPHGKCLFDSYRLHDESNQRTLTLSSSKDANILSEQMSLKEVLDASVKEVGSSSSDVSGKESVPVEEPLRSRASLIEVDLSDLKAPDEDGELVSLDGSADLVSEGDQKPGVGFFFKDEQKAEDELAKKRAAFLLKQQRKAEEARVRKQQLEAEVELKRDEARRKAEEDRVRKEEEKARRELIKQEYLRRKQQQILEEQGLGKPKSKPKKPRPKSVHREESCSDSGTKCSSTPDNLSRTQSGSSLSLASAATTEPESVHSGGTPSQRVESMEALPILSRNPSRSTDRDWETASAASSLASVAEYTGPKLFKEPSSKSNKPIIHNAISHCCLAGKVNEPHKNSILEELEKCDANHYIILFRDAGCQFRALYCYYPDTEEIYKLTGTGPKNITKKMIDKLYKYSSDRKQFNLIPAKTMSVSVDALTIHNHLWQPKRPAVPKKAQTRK
# Sequence of UniProt Q5T6V5 (Q5T6V5 whole entry, looked up): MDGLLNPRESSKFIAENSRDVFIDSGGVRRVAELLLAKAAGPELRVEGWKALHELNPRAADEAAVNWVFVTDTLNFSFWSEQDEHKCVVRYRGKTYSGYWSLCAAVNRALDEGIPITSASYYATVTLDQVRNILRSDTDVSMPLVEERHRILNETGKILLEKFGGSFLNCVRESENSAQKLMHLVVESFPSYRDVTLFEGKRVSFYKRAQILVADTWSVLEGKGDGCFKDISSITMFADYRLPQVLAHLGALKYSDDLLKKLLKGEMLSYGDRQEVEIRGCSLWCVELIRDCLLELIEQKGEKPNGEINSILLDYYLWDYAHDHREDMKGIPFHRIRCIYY
# Sequence of UniProt O95319 (O95319 whole entry, looked up): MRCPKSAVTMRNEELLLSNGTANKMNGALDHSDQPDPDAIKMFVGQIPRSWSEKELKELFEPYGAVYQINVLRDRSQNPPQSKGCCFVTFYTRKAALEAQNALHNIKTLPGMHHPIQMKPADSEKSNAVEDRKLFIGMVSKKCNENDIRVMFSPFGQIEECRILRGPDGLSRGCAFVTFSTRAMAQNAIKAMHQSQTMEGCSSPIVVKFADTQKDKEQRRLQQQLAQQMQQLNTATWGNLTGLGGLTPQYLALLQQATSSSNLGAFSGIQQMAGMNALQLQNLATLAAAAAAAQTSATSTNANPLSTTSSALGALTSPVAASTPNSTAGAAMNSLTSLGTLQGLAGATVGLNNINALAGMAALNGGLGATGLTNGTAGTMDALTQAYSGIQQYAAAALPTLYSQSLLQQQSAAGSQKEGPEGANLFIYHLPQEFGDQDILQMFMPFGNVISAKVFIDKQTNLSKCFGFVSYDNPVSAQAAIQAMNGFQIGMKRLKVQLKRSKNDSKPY
# Sequence of UniProt P46109 (P46109 whole entry, looked up): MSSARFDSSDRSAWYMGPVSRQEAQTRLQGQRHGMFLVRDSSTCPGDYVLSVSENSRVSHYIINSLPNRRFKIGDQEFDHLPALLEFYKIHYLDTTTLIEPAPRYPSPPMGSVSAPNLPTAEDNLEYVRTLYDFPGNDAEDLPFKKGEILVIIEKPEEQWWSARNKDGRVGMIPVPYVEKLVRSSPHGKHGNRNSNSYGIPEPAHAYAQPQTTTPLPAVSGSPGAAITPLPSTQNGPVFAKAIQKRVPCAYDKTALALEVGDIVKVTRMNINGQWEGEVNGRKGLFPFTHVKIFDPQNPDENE
# Sequence of UniProt Q96RR4 (Q96RR4 whole entry, looked up): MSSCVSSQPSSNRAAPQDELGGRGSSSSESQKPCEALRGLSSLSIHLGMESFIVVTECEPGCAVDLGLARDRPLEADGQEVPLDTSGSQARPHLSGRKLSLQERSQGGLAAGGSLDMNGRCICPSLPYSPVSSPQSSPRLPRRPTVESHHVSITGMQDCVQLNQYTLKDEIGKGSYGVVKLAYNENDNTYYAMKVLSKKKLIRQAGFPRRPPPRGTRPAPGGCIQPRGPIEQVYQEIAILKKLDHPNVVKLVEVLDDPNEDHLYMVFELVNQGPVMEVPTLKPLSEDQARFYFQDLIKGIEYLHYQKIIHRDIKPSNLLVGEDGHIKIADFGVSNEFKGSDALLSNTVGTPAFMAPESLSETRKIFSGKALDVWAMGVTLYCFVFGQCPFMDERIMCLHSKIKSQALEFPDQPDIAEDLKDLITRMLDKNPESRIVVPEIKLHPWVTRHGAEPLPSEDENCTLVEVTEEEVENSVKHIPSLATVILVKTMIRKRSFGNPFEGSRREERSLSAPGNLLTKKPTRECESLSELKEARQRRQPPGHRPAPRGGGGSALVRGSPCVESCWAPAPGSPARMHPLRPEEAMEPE
# Sequence of UniProt Q9Y646 (Q9Y646 whole entry, looked up): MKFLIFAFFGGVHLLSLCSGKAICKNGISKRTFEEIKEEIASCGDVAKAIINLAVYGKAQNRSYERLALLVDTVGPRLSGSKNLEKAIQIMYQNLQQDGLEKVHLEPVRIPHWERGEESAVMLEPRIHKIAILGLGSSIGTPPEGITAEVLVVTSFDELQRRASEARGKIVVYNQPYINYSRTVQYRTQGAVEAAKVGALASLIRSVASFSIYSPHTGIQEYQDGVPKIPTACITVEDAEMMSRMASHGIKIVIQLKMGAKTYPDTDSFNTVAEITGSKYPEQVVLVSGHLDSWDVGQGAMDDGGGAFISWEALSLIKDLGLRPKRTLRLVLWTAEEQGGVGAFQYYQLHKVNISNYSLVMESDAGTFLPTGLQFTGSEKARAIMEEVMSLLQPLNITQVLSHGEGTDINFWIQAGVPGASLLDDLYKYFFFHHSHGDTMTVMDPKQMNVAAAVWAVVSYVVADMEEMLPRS
# Sequence of UniProt Q5JTJ3 (Q5JTJ3 whole entry, looked up): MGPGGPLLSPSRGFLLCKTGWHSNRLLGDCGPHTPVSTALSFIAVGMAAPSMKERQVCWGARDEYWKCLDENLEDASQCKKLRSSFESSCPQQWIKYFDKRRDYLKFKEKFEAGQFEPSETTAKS
row,Target,log2 fold change
1,C9orf64 (UniProt Q5T6V5),-0.005
2,CELF2 isoform 3 (UniProt O95319),0.05
3,CAMSAP1 isoform 3 (UniProt Q5T5Y3),0.008
4,CNOT4 isoform 6 (UniProt O95628),-0.02
5,CSTF2 (UniProt P33240),0.028
6,CBX5 (UniProt P45973),-0.045
7,CHD3 isoform 3 (UniProt Q12873),0.026
8,CCDC9 (UniProt Q9Y3X0),-0.008
9,CHERP (UniProt Q8IWX8),0.01
10,COQ9 (UniProt O75208),-0.079
11,CPQ (UniProt Q9Y646),0.03
12,CD81 (UniProt P60033),-0.025
13,CDK6 (UniProt Q00534),0.018
14,CHMP4C (UniProt Q96CF2),-0.046
15,CHAC2 (UniProt Q8WUX2),-0.021
16,CSNK2B (UniProt P67870),-0.002
17,CBR1 (UniProt P16152),0.003
18,CRKL (UniProt P46109),-0.024
19,CHD4 isoform 2 (UniProt Q14839),0.014
20,COA6 isoform 2 (UniProt Q5JTJ3),0
21,CNDP2 (UniProt Q96KP4),0.018
22,CETN2 (UniProt P41208),0.017
23,CAMKK2 (UniProt Q96RR4),0.086
